Hit rate of the full screen: of about 64,000 compounds, about 15 (0.02%) were called active. Not all results are given here. Potency and affinity values are given separately. Values without a mark were called inactive. How the calls were made is not given here.

For this assay, the target named is Bcl-2-related protein A1 (Mus musculus) (UniProt Q07440). Briefly: Bfl-1 inhibitors, primary screen, biochemical, fluorescence polarization, FITC-Bid, mouse (AID 432). As to conditions: FITC-Bid BH3 peptide fluorescence polarization displacement; at 20 µM; stronger effect = higher value.
Bcl-2-related protein A1 (Mus musculus), sequence (Q07440 whole entry, looked up): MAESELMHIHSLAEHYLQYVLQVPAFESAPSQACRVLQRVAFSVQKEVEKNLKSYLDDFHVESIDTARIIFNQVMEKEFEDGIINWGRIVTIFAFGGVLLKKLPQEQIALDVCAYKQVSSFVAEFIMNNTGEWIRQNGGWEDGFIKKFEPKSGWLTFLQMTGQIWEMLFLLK
Consider `COC(=O)C(C)n1cnc2c(cnn2-c2ccc(Cl)cc2)c1=O` (configuration not stated), for which the displacement was 1.6%.

For the molecule `CCCCCNC(=O)C(C#N)c1nc2ccccc2nc1N1CCCC1` (configuration not stated), the displacement is 34.3%.

Consider `Cn1c(SCc2ccccc2Cl)nnc1-c1cnccn1`, for which the displacement was -5.3%.

Take `COc1ccccc1OC(=O)c1ccc(SC)cc1OC`: the displacement is -2.3%.

`Cc1cc(OCC(=O)Nc2cc(-c3nn4c(C)nnc4s3)ccc2C)ccc1Cl`: the displacement was 10%.

Take `O=C1c2ccccc2C(Nc2ccc(S(=O)(=O)N3CCOCC3)cc2)N1c1cccnc1` (configuration not stated): the displacement was 8.2%.

`N#CC1=C(N)OC2=C(C(=O)CCC2)C1c1ccsc1` (configuration not stated): the displacement is -2.3%.

For `Cc1csc2ncc(C(=O)Nc3cccc(C(F)(F)F)c3)c(=O)n12`, the displacement is -2%.

Take `Cc1ccc(-n2cccc2C(=S)N=P(N(C)C)(N(C)C)N(C)C)cc1`: the displacement is 22.3%.

With `Cc1ccccc1OCC(=O)NCCN(C)C`, the displacement was -12%.

With `CCCN1Cc2cccc(C(=O)Nc3ccc4c(c3)OCO4)c2C1=O`, the displacement is -7.1%.

With `COc1ccc(CCNC(=O)CSc2nnc(Cn3c(=O)sc4ccccc43)n2C)cc1OC`, the displacement was 4.6%.

As to `O=C(c1ccc(Br)o1)N(Cc1ccccc1)c1ccccn1`, the displacement is -6.6%.

Consider `Cn1c(=O)[nH]c(=O)c2c1nc(N1CCN(c3ccccc3)CC1)n2CCSc1ncccn1`, for which the displacement is 4.5%.

Take `FC(F)(F)c1cccc(N2CCN(c3ccc4nnc(-c5ccccc5)n4n3)CC2)c1`: the displacement was 0.4%.

With `Fc1ccc(-c2nnc3ccc(N4CCCC4)nn23)cc1`, the displacement is -8.2%.

Take `COc1ccc2cnn(CCOc3ccccc3)c(=O)c2c1OC`: the displacement is -3.4%.

For the molecule `CCCn1c(SCC(=O)NCc2ccco2)nc2c1c(=O)n(C)c(=O)n2C`, the displacement is -5.1%.

In the case of `CCOC(=O)C(NC(C)=O)(Nc1ccc(S(=O)(=O)Nc2onc(C)c2C)cc1)C(F)(F)F` (configuration not stated), the displacement was -2.1%.

`Cc1ccc(Nc2nc(C)cc(C)n2)c(Br)c1`: the displacement was -3.3%.

In the case of `CC(C)(C)NC(=O)NC(=O)COC(=O)C1CC(=O)N(Cc2ccccc2)C1` (configuration not stated), the displacement was -5.1%.

Consider `CCCCCOc1ccc(/C=c2\sc3ncnn3c2=O)cc1`, for which the displacement was -9%.

`Cc1csc(NC(=O)CSc2nnc(-c3ccco3)n2C)n1`: the displacement was -7.7%.

`COC(=O)c1[nH]c2ccc(C)cc2c1NC(=O)CN1CCCCC1C` (configuration not stated): the displacement is -1.2%.

As to `COc1ccccc1CNc1ncnc2c1cnn2-c1ccccc1`, the displacement is -2.9%.

Take `CN(C(=O)COC(=O)COc1ccccc1F)C1CCS(=O)(=O)C1` (configuration not stated): the displacement is -1.5%.

For `C=CCn1c(C)cc(C(=O)CSc2nnc(NCc3ccccc3)s2)c1C`, the displacement is 3.3%.

Values taken from PubChem BioAssay AID432 (Sanford-Burnham Center for Chemical Genomics, 2006).
